Results as given in PubChem BioAssay.
The list shows a part of the results. The source made the active and inactive calls.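 Rule for the calls, unless noted: active = activation above a set limit carried over from the earlier primary STAT1 screen (cut at about 140% in these data); inactive = the rest.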

Legend:
[1] = STAT1 signaling activators, confirmation, cell-based, HTS, luciferase reporter (AID 1262); details: NIH 3T3 STAT1-luciferase reporter, IFN-gamma potentiation, luminescence; at 5.7 µM; active compounds read high; 100% = IFN-gamma EC80 alone, no compound;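 note: simple ratio to median IFN-gamma plus DMSO wells so 0% means no light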
[2] = NF-kB reporter activators, TNF-alpha stimulated, counter-screen for STAT1 activator project, cell-based, HEK293T, luciferase luminescence (AID 1306;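 active = activation above the mean of solvent-only control wells plus 3 SD, set per campaign, cut at about 130% in these data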;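 note: TNF-alpha given at a submaximal dose yielding about 80% of full reporter signal; values are well signal over median control so 100% means no change and 0% no light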); details: at 5.7 µM, active compounds read high, 100% = TNF-alpha with vehicle only
[3] = target: Signal transducer and activator of transcription 3 (Homo sapiens) (UniProt P40763); experiment: STAT3 reporter activation by STAT1 hits, confirmation, counter-screen for STAT1 activator project, U3A cells, luciferase, luminescence (AID 1316;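 active = activation above the solvent-only control well mean plus 3 SD, set per plate batch, cut at about 110% in these data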;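 note: 0% = no luminescence and 100% = median IL-6 plus DMSO wells; higher means more STAT3 reporter activation so hits are non-selective activators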); details: IL-6, luminescence, at 5.7 µM, active compounds read high, 100 = IL-6 alone, no compound effect, cells lack STAT1
[4] = growth loss of phage-infected E. coli expressing H. pylori AddAB, confirmation, AddAB inhibitor project, absorbance, E. coli V3065, T4 phage, triplicate (AID 488942;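 active = mean inhibition above a set limit taken from the earlier primary screen, cut at about 13% in these data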;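 note: higher means less bacterial growth since AddAB block lets phage replicate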); details: OD, at 11.9 µM, active compounds read high, T4 phage with gene 2 nonsense mutations
[5] = growth loss of RecBCD+ E. coli with mutant T4 phage, counter-screen for AddAB inhibitor project, absorbance, V66 E. coli (AID 488955;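 active = mean inhibition above the mean of solvent-only control wells plus 3 SD, cut at about 4% in these data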;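 note: optical density read after an 18 h incubation at 37 °C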); details: OD growth, at 11.9 µM, active compounds read high
[6] = bacterial viability inhibition counter-screen, confirmation, counter-screen for AddAB inhibitor project, absorbance (AID 488956; in the data active = inhibition above about 25%); details: absorbance (AddAB counterscreen), at 11.9 µM, active compounds read high
[7] = growth loss of phage-infected RecBCD+ E. coli, confirmation, RecBCD inhibitor project, absorbance, E. coli V66, T4 gene 2 phage (AID 651982;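 active = mean inhibition over triplicates exceeding the hit threshold derived in the original primary screen, cut at about 11% in these data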); details: E. coli V66 + T4 2- phage, growth OD; at 11.9 µM; active compounds read high
[8] = E. coli viability inhibition, counter-screen for RecBCD inhibitor project, absorbance, high throughput (AID 651983; in the data active = inhibition above about 20%;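 note: E. coli strain V66 grown with compound alone and no phage infection; 0% = bacteria with DMSO vehicle only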); details: absorbance (OD) growth, at 11.9 µM, active compounds read high
[9] = growth loss of phage-infected AddAB-carrying E. coli, confirmation, counter-screen for RecBCD inhibitor project, absorbance, E. coli V3065, T4 phage (AID 651984;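 active = mean inhibition above the solvent-only control wells' mean plus 3 SD, cut at about 22% in these data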;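 note: higher means less bacterial growth from phage killing when AddAB is blocked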); details: E. coli expressing H. pylori AddAB + T4 phage, OD growth; at 11.9 µM; active compounds read high; gene 2 mutant T4, recBCD-deleted host
[10] = tested on: HIV-1 integrase (multimerization); experiment: HIV-1 IN multimer formation enhancers, counter-screen for LEDGF/p75 integration inhibitor project, biochemical, TR-FRET (AID 1053131; in the data active = activation above about 8.9%); details: TR-FRET HIV-1 integrase multimerization, at 7.7 µM, active compounds read high
[11] = TR-FRET optical interference artefacts, confirmation, artefact control for LEDGF/p75-dependent integration inhibitor project, biochemical, HIV-1 IN multimerization (AID 1053135;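 active = inhibition above the mean over all tested compounds plus 3 SD, which no compound reached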;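 note: 0% = integrase with antibodies and DMSO and 100% = antibodies without integrase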); details: TR-FRET optical interference counterscreen, at 7.7 µM, active compounds read high
[12] = tested on: HIV-1 integrase / human LEDGF/p75 complex; experiment: inhibitors of HIV-1 IN-LEDGF/p75 DNA integration, confirmation, biochemical, TR-FRET (AID 1053136; in the data active = inhibition above about 14%); details: TR-FRET LEDGF/p75-dependent HIV-1 integration, at 3.7 µM, active compounds read high
[13] = compounds interfering with TAMRA-BSA probe, counter-screen for TCR-CD3 interaction inhibitor project, biochemical, fluorescence, TAMRA-labeled BSA (AID 652035; in the data active = inhibition above about 23%;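 note: 0% = buffer low control and 100% = reference high control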); details: TAMRA-labeled BSA probe fluorescence counterscreen; at 9.4 µM; active compounds read high
[14] = tested on: T-cell receptor (TCR)-CD3 interaction, human; experiment: TCR-CD3 interaction inhibitors, retest, confirmation, biochemical, fluorescence, TAMRA-labeled TCR probe (AID 652036; in the data active = inhibition above about 19%); details: TAMRA-labeled TCR probe fluorescence binding assay; at 9.4 µM; active compounds read high
[15] = target: Galanin receptor type 2 (Homo sapiens) (UniProt O43603); experiment: GALR2 antagonists, retest of hits, confirmation, cell-based (AID 866; in the data active = inhibition above about 27%;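 note: cells stimulated with galanin at about its EC80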); details: GALR2-expressing cells, antagonist mode, at 4 µM, active compounds read high
[16] = inhibitors of NFAT-driven beta-lactamase reporter, confirmation, counter-screen for GALR2 antagonist project, CHO NFAT-bla cells, FRET readout (AID 867;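 active = inhibition above the mean inhibition across tested compounds plus 3 SD, cut at about 27% in these data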;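 note: 0% = 500 nM thapsigargin stimulated wells and 100% = unstimulated BSA only wells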); details: thapsigargin-stimulated, at 4.2 µM, active compounds read high
[17] = tested on: TLR4-MyD88 interaction (human), BLA complementation; experiment: TLR4-MyD88 association inhibitors, retest, confirmation, cell-based, HeLa CL3-4, BLA complementation, FRET ratio (AID 941;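 active = mean inhibition across three repeat runs above about 25% carried over from the earlier screen, limit read from the data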;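 note: plate controls were DMSO only for no effect and clavulanic acid blocking BLA at full dose for full effect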); details: CCF4 FRET ratio, at 8.4 µM, active compounds read high
[18] = inhibitors of full-length beta-lactamase reporter, confirmation, artefact control for TLR4-MyD88 binding inhibitor project, cell-based, HeLa, full-length BLA, CCF4 FRET ratio (AID 1237;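 active = mean inhibition over three repeats above about 26% taken from the earlier screen, limit read from the data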;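 note: HeLa cells stably expressing beta-lactamase reporter as counterscreen for TLR4-MyD88 inhibitors; 0% = DMSO and 100% = clavulanic acid full inhibition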); details: at 8.4 µM, active compounds read high
[19] = target: Toll-like receptor 9 (Homo sapiens) (UniProt Q9NR96); experiment: TLR9-MyD88 association inhibitors, retest, confirmation, cell-based, CHO, BLA complementation, fluorescence, triplicate (AID 540250;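 active = mean inhibition across three repeats above about 21% taken from the earlier screen, limit read from the data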;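 note: blue over green emission ratio reports constitutive TLR9 MyD88 association via BLA complementation; 0% = DMSO vehicle wells and 100% = clavulanate BLA inhibitor wells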); details: CCF4 FRET ratio, at 4.98 µM, active compounds read high
[20] = beta-lactamase reporter inhibitors in CHO cells, artefact control for TLR9-MyD88 binding inhibitor project, cell-based, fluorescence (AID 540251;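 active = mean inhibition above a 50% cutoff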;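 note: counterscreen of TLR9-MyD88 hits on CMV-driven BLA in CHO-K1 cells; 0% = DMSO alone and 100% = clavulanate blocking BLA; higher means less blue over green ratio so more BLA blockade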); details: CHO-BLA cells, CCF4 FRET ratio, at 4.98 µM, active compounds read high
[21] = CHO cell viability loss – luminescence, single concentration, cytotoxicity control for TLR9-MyD88 binding inhibitor project (AID 588336; in the data active = inhibition above about 11%); details: TLR9-MyD88 CHO cells cytotoxicity, at 4.98 µM, active compounds read high
[22] = target: Receptor-interacting serine/threonine-protein kinase 2 (Homo sapiens) (UniProt O43353); experiment: NOD2-RIPK2 binding disruptors, retest, confirmation, fluorescence, CHO cells, BLA complementation, triplicate (AID 624370;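 active = mean inhibition across replicates above a set limit taken from the earlier primary screen, cut at about 21% in these data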;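 note: 0% = DMSO-only wells and the high end = clavulanate BLA-blocked wells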); details: CCF4 FRET, at 4.98 µM, active compounds read high
[23] = beta-lactamase reporter inhibitors in CHO cells, confirmation, artefact control for NOD2-RIPK2 interaction inhibitor project, cell-based, CHO-K1 CMV-bla, CCF4 FRET, fluorescence (AID 624371;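 active = mean inhibition above the low-control mean inhibition plus three low-control SD, cut at about 11% in these data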;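 note: 0% = DMSO only wells and 100% = clavulanate high control wells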); details: CCF4 FRET ratio, counterscreen, at 4.98 µM, active compounds read high

Sequence of Galanin receptor type 2 (Homo sapiens) (O43603 whole entry, looked up): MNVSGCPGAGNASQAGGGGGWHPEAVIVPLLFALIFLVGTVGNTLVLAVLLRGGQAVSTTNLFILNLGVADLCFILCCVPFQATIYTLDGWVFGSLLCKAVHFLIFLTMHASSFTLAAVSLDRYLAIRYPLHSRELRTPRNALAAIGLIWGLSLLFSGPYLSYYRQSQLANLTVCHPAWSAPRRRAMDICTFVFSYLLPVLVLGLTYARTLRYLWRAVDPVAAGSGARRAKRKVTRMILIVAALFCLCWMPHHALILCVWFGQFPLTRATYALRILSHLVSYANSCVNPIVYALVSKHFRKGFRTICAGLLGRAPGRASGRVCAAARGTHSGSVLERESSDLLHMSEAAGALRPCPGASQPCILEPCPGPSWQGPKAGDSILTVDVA
Sequence of Toll-like receptor 9 (Homo sapiens) (Q9NR96 whole entry, looked up): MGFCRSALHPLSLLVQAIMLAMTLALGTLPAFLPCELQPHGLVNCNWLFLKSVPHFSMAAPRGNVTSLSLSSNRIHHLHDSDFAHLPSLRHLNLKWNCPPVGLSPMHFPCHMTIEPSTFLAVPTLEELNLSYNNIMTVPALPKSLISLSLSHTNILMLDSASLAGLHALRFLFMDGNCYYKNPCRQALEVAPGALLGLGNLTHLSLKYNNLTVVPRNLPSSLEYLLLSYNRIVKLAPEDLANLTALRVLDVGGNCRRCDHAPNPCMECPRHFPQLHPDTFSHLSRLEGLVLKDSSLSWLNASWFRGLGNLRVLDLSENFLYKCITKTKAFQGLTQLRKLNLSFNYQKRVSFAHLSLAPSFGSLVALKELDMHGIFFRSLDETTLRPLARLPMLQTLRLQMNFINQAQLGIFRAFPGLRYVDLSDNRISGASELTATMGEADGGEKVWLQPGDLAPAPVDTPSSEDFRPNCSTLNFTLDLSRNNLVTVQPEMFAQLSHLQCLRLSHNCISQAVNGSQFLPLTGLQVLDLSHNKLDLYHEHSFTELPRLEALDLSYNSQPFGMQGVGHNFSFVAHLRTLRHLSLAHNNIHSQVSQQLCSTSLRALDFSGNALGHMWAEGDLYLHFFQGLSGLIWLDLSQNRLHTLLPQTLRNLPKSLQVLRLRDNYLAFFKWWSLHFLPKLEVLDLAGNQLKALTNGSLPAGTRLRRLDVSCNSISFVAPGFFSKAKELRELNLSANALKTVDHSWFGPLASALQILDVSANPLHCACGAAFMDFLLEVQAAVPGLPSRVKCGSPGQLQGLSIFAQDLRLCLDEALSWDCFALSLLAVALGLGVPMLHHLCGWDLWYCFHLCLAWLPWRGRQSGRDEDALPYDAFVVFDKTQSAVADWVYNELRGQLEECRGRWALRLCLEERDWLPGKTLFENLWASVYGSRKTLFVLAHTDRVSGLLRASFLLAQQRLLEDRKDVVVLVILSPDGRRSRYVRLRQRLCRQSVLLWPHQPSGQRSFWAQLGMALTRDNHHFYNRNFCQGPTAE
Sequence of Receptor-interacting serine/threonine-protein kinase 2 (Homo sapiens) (O43353 whole entry, looked up): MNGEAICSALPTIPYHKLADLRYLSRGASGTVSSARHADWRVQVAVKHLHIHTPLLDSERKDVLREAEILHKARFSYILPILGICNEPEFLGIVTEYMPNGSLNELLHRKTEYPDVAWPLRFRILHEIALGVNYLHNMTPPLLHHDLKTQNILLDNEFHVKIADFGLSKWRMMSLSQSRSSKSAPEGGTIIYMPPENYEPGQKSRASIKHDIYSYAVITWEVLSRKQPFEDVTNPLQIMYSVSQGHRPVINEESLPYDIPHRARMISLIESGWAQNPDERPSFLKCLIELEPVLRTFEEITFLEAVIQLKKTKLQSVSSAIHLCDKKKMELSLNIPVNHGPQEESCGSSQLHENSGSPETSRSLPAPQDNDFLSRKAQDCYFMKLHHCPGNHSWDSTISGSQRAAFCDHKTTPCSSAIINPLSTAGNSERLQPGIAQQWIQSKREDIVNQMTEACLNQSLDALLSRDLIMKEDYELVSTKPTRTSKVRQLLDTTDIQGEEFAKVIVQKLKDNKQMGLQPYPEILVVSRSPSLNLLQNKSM

O=C(c1cc(-c2cccs2)on1)N1CCCCC1
active: activation (% of control) [1] 184%
inactive: activation (% of control) [2] 125% | activation (% of control) [3] 105%

C=CC1=C(C(=O)O)N2C(=O)[C@@H](NC(=O)/C(=N\OCC(=O)O)c3csc(N)n3)[C@H]2SC1
inactive: inhibition [11] -430%
active: inhibition [4] 103% | inhibition [5] 103% | inhibition [6] 104% | inhibition [7] 102% | inhibition [8] 104% | inhibition [9] 104% | activation [10] 85.5% | inhibition [12] 62.9%

Cc1[nH]n(-c2ccccc2)c(=O)c1/C=N/NC(=O)c1ccoc1C
inactive: activation (% of control) [1] 120% | activation (% of control) [2] 117% | activation (% of control) [3] 108%

Cc1ccccc1NCC(=O)N/N=C\c1ccc([N+](=O)[O-])s1
inactive: inhibition [13] 1.19% | inhibition [14] 7.69% | activation [10] -0.2% | inhibition [11] 1.03% | inhibition [12] -2.15%

COc1ccccc1N1N=C(c2cccs2)CC1c1ccccc1 (centres undefined)
inactive: inhibition [20] 43.5% | inhibition [21] 2.88%
active: inhibition [15] 27.9% | inhibition [16] 39.8% | inhibition [17] 36% | inhibition [18] 70% | inhibition [19] 32.9% | inhibition [22] 51.8% | inhibition [23] 65.6%
